Bioassay records from PubChem BioAssay.
DUSP3 inh – DUSP3 (human) phosphatase inhibition; recombinant VHR phosphatase, pNPP absorbance; inhibition, % at 13.3 µM; 0.52% of 290,000 active; in the data active = inhibition above about 50%
Target sequence (P51452 whole entry, looked up): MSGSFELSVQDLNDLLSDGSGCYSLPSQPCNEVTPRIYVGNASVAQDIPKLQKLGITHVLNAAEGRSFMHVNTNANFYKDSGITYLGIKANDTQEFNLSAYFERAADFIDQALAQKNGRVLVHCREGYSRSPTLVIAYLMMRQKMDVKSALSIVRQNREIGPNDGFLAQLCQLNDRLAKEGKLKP
MazF activator – activators of E. coli MazEF toxin-antitoxin RNase. AID 504720. FAM/BHQ RNA-DNA oligo cleavage fluorescence, 5 h. activation, % at 20 µM. 0.32% of 350,000 active; in the data active = activation above about 50%
Target sequence (P0AE70 whole entry, looked up): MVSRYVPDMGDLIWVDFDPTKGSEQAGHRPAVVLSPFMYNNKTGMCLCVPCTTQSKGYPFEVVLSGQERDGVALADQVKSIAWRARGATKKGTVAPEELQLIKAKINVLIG
BioA inh – blocks M. tuberculosis BioA enzyme activity; inhibition, % at 9.99 µM; AID 602481; 0.096% of 360,000 active; purified M. tuberculosis BioA enzyme, plate reader; in the data active = inhibition above about 40%
TcdB inh – TcdB glycohydrolase inhibition; inhibition, % at 9.99 µM; TcdB glycohydrolase enzymatic assay, plate reader; 0.24% of 350,000 active; in the data active = inhibition above about 10%
FadD28 binding – M. tuberculosis FadD28 bisubstrate binding inhibition; FadD28 bisubstrate probe binding, fluorescence polarization; inhibition, % at 12.5 µM; 0.22% of 360,000 active; in the data active = inhibition above about 8.5%, passing the limit was not always enough
Y pestis TopoI – blocks Yersinia pestis topoisomerase I activity. 0.064% of 360,000 active. activity, % at 10 µM. Y. pestis Topo-I cleavage product accumulation, plate reader; in the data active = activity above about 50%, passing the limit was not always enough
Numbers without * were called inactive; / = no result shown. Most compounds without a hit are left out; they make up all but 1% or so of the library.

SMILES	DUSP3 inh	MazF activator	BioA inh	TcdB inh	FadD28 binding	Y pestis TopoI
Cc1cc(C(=O)N/N=C/c2ccc(-c3ccc([N+](=O)[O-])cc3C)o2)n[nH]1	11.4	75.4*	-1.5	-0.2	0.6	-3.5
CN=c1scc(-c2ccco2)n1/N=C/c1ccc(O)c(O)c1	4.0	14.9	/	0.1	11.3*	-2.4
C1CCN(c2nc(N3CCCC3)nc(N3CCNCC3)n2)C1	8.2	/	/	/	/	/
COc1cc(NCCCCC(C)N)c2nccc(C)c2c1 (stereo not given)	/	9.0	3.4	-0.3	-2.9	-4.6
CC(=O)c1c2c3c(cccc3n(C)c1=O)C(=O)c1ccccc1-2	53.9*	19.2	/	/	/	/
CSc1ccc(CN(C)C(=O)c2cc3ccccc3o2)cc1	6.4	0.6	2.9	1.4	/	54.3*
CCNC(=O)[C@@H]1[C@@H](CO)[C@@H]2Cn3c(cccc3=O)[C@@H]2N1CC1CCCCC1	/	/	-1.7	/	/	/
COCC(C)NC(=O)c1ccc2c(c1)S(=O)(=O)c1ccccc1C2=O (stereo not given)	27.9	0.9	-0.8	0.0	/	5.8
CN(C)C(=O)C[C@H]1C=C[C@H](NC(=O)NC2CCCCC2)[C@H](CO)O1	/	/	2.6	-0.1	/	/
O=C(CSc1cn(CCNC(=O)c2ccccc2F)c2ccccc12)NCC1CCCO1 (stereo not given)	1.1	1.7	0.3	-0.2	-1.1	7.7
Cc1cc(C)c(NC(=O)Cn2nnc(C(=O)NCc3ccc4c(c3)OCO4)c2N)c(C)c1	-7.2	70.2*	-2.2	/	-2.7	39.8
O=C1CSC(=S)N1N=Cc1c(O)ccc2ccccc12	/	590.0*	/	1.1	-0.9	-16.6
COc1cc(NCCCC(C)N)c2ncccc2c1 (stereo not given)	/	1.4	-5.6	/	8.7*	-20.0
CCCc1cc(=O)oc2c(C)c(OCC(=O)c3ccc(N4CCCC4)cc3)ccc12	57.9*	-3.7	-1.6	/	-2.2	-2.4
Cc1nn(Cc2ccc(F)cc2)c(Cl)c1/C=N/NC(=O)c1ccccc1	9.1	13.0	/	0.4	-2.9	13.8
CC(O)(CS(=O)(=O)c1ccc(Br)cc1)c1ccccc1 (stereo not given)	-6.7	-0.3	-0.9	1.2	-0.6	1.0
O=C(OCC#CCSc1nnc(-c2ccc(Br)cc2)o1)c1cccs1	25.8	-1.6	/	-0.6	-1.0	-8.4
Nc1ccc2c(c1)Nc1ccccc1CC2	25.9	4.7	/	14.7*	-3.3	-35.0
C[C@@H]1CCCCO[C@@H](CN(C)Cc2ccc(Cl)c(Cl)c2)[C@@H](C)CN([C@@H](C)CO)C(=O)c2cc(NS(=O)(=O)c3ccccc3)ccc2O1	/	/	-4.4	-0.3	/	/
CCn1c(/C=C/c2ccccc2[N+](=O)[O-])nc2ccccc2c1=O	23.4	2.6	1.1	-0.1	-1.2	0.9
CC(C)[C@H](NC(=O)N1CCn2c1nc1ccccc12)C(=O)NCc1ccc(F)cc1	11.4	-1.9	-2.1	0.1	-1.6	16.0
CCCNC(=O)Cn1c(=O)n(CC(=O)N2CCCCC2)c(=O)c2sccc21	55.5*	4.0	/	-1.7	0.4	1.7
CC(C)NC(=O)Nc1ccc2c(c1)C(=O)N([C@@H](C)CO)C[C@@H](C)[C@@H](CN(C)Cc1ccncc1)OCCCC[C@H](C)O2	/	/	1.7	0.6	/	/
Cc1ccc2c(c1)-c1ncc(C(=O)c3cc(Br)ccc3O)cc1CO2	56.3*	/	/	-0.4	/	/
CCCc1cn(CC[C@H]2CC[C@@H](NS(=O)(=O)c3ccccc3Cl)[C@H](CO)O2)nn1	/	/	4.9	0.1	/	/
COc1ccc(NC(=O)Nc2ccc3c(c2)[C@@H]2C[C@@H](CC(=O)NCCc4ccccc4)O[C@@H](CO)[C@@H]2O3)cc1	/	/	-2.1	-0.8	/	/
N#CC1CC(c2ccc([N+](=O)[O-])cc2)=NN1c1ccc([N+](=O)[O-])cc1 (stereo not given)	18.1	562.9*	13.8	0.2	-3.9	-7.3
CCCCNC(=O)C1CCN(S(=O)(=O)N2CCOCC2)CC1	34.0	2.5	0.4	10.3*	-0.4	7.5
Cn1c(Cc2cccs2)nnc1SCc1nc2ccccc2[nH]1	53.4*	5.1	7.4	/	-1.7	4.3
COc1ccc(C(=O)c2ccsc2N)cc1	17.0	-3.8	/	1.2	8.6*	-3.9
